About 3,700 (1%) of roughly 360,000 compounds were called active. The full list was thinned out, with actives kept by preference. A number with no mark means an inactive call. No stated cut-off is given here; in the data, active means activation above about 30%; inactive means the rest.
molecular target: D(1A) dopamine receptor (Homo sapiens) (UniProt P21728); assay: Allosteric Agonists of the Human D1 Dopamine Receptor: qHTS; details: HEK293 T-REx D1 cells, calcium flux, agonist mode; at 2 µM; active compounds read high; further: 0% is about no effect
Sequence (P21728 whole entry, looked up): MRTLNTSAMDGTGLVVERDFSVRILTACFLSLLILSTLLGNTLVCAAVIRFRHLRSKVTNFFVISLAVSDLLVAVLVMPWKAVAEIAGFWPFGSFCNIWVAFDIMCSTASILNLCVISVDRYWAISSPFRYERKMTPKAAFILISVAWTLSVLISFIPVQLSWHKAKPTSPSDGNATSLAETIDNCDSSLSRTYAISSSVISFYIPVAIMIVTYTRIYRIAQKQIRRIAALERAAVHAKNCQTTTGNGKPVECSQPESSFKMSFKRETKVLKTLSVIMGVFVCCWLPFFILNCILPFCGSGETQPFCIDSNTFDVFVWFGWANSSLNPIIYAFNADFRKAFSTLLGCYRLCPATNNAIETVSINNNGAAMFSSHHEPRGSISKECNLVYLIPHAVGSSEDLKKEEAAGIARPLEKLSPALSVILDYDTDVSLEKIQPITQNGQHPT
From the text: NIH Chemical Genomics Center [NCGC] NIH Molecular Libraries Probe Centers Network [MLPCN] MLPCN Grant: NS064831-01 Assay Submitter (PI): David Sibley Dopamine receptors (DARs) are involved in the etiology and/or therapy of a number of neuropsychiatric and endocrine disorders. For instance, all receptor-based antiparkinsonian drugs work via stimulating the D1 DAR subtype whereas all FDA-approved antipsychotic agents are antagonists of this receptor. […] There are three different types of allosteric modulators that we are seeking, two of which will stimulate or augment receptor signaling, allosteric agonists and potentiators, while the third, allosteric antagonists, will attenuate receptor signaling. The present primary screening assay measures compound agonism by tracking calcium flux in a […], inducible Hek293 Trex D1 cell line.
Freshly passaged cells are plated in 1536 well black, clear bottom plates at a density of 4000 cells/well in 3 ul of complete media containing 1x tetracycline inducer. After an overnight incubation at […] in 5% CO2, cells are loaded with 2 ul of the no wash Calcium Assay Kit (ABD Bioquest) and incubated at room temperature for 30 to 90 minutes. Agonist read: A 10 cycle (1 second/cycle) baseline measurement is taken and then the FDSS online 1536 pintool delivers 23 nl of compound library (as well as dopamine controls) to the plate. The plate is measured for kinetically at 1 cycle/sec for 180 seconds and is considered to be the agonist portion of the assay (eg, compounds which activate a positive calcium response during this portion are flagged as potential agonists). Following the 180 second read, 1 ul of either an EC20 (positive modulation assay) or EC80 (negative modulation assay) is delivered by an onboard pipette head. Measurements are taken kinetically for an additional 180 seconds.

Structure (SMILES)	activation
COc1ccc(C(=O)C2CN(C)CC2C(=O)c2ccc(OC)cc2)cc1 (stereo not given)	4.65%
COc1ccccc1N1CCN(C(CNC(=O)Oc2ccccc2)c2cccnc2)CC1 (stereo not given)	0.177%
COc1ccc(CN2CCN(c3ccccc3F)CC2)c(OC)c1	4.33%
COc1ccc(N=Cc2c(O)n(C)c(=O)[nH]c2=O)cc1	2.19%
NC(=O)Nc1cccc(C(F)(F)F)c1	1.22%
COc1ccc(-c2nn(CCC#N)cc2C(=O)O)cc1	2.02%
CN(C)c1nc(N(C)C)nc(N(C#N)CCCl)n1	1.85%
CC(=O)c1c(O)n(C2CCCCCC2)c(=O)[nH]c1=O	2.24%
NCC(O)c1ccc(O)cc1 (stereo not given)	0.942%
CCCCC(=O)N/N=C/c1c(O)n(-c2ccccc2)c(=O)[nH]c1=O	-0.172%
COC(=O)N1C(c2ccccc2)C1c1ccccc1 (stereo not given)	6.43%
COc1ccc(CNCCc2ccc3c(c2)OCO3)c(OC)c1OC	11.4%
O=C1C2(Cl)C3(Cl)C4(Cl)C(Cl)(Cl)C5(Cl)C3(Cl)C1(Cl)C5(Cl)C24Cl (stereo not given)	99.6% (active)
CCCCCCCCCCCCn1ccc(=N)cc1	52.6% (active)
CCCCC(=O)N/N=C/c1c(O)n(CC)c(=S)n(CC)c1=O	71.8% (active)
O=C(c1cc2nc(-c3ccccc3)cc(-c3ccccc3)n2n1)N1CCC2(CC1)OCCO2	1.75%
COC(=O)C(c1ccccc1)N1CCCCCC1 (stereo not given)	40% (active)
COc1ccc(Br)cc1CNCCc1cccc(Cl)c1	34.4% (active)
CCCCC(=O)N/N=C/c1c(O)n(CCC2=CCCCC2)c(=O)[nH]c1=O	2.44%
COc1ccc(CNCCc2c[nH]c3ccccc23)cc1OC	12.6%
CCN(CC)c1ccc([N+](=O)[O-])c2cccnc12	6.86%
Oc1cc2c(cc1CN1CCN(c3ccccc3)CC1)OCO2	2.23%
Cc1cc2ccccn2c1C(C[N+](=O)[O-])c1c(F)cccc1Cl (stereo not given)	0.11%
Cc1ccc(NC(=O)N(Cc2ccc3c(c2)OCO3)C2CCN(Cc3ccccc3)CC2)cc1F	9.83%
CCN1C(=O)C(=Cc2c(C)n(CC(=O)NCC3CCCO3)c3ccccc23)C(=O)N(CC)C1=S (stereo not given)	8.52%
Cc1cccc(Cn2cccc(C(=O)Nc3ccc4c(c3)OCCO4)c2=O)c1	5.25%
CCN1CCN(Cc2cc(OC)c3c(c2)OCO3)CC1	3.83%
Cc1ccc(-n2c(/C=C/c3cccc(C(F)(F)F)c3)nc3ccccc3c2=O)cc1	-0.792%
CC(Cc1ccccc1)NCCC(c1ccccc1)c1ccccc1 (stereo not given)	19.9%
CC(C)c1ccc(O)c(CN2CCN(c3ccccc3)CC2)c1	93% (active)
